Mdm2-MdmX inh: inhibitors of human Mdm2-MdmX association, primary screen, cell-based, luminescence, split luciferase, SaOS-2, uHTS; AID 485346, 2010; 330,000 compounds, 3% hits; SaOS-2 split-luciferase Mdm2/MdmX complementation; Protein Mdm4 (Homo sapiens) + E3 ubiquitin-protein ligase Mdm2 (Homo sapiens), …; inhibition, % at 8 µM;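 active = inhibition of at least 50% at 8 µM in the primary screen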
Target sequence (O15151 whole entry, looked up): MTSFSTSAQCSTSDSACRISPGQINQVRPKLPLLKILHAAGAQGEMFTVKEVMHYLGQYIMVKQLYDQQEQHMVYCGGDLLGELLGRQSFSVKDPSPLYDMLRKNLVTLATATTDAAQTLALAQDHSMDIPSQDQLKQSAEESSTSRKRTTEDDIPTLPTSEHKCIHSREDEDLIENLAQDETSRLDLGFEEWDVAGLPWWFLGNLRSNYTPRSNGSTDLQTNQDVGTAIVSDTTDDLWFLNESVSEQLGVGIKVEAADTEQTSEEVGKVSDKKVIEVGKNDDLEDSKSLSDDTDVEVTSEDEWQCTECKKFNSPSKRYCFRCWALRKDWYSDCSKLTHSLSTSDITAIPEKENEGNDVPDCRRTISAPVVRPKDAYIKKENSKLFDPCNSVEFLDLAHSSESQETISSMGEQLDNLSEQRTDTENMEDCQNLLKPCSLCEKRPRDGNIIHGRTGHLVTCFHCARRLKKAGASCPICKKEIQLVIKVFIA
Target sequence (Q00987 whole entry, looked up): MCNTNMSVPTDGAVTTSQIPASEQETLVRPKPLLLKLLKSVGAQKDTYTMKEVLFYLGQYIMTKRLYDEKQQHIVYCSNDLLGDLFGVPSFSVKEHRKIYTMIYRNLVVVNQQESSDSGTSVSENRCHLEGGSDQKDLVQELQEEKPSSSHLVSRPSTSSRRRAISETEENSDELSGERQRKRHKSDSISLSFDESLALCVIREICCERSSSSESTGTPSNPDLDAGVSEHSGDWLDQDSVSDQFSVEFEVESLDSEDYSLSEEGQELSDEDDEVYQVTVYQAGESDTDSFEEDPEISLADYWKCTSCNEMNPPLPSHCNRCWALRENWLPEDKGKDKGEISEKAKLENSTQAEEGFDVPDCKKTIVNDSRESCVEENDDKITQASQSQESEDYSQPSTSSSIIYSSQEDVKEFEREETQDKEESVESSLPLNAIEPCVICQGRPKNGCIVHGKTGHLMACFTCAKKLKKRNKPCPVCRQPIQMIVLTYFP
Gli-Sufu antag: Gli-Sufu pathway antagonists, primary screen, luciferase luminescence, Sufu-KO-LIGHT cells, uHTS; Sufu-KO-LIGHT fibroblasts, Gli luciferase reporter luminescence; inhibition, % at 5 µM; 340,000 compounds, 0.74% hits;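 active = inhibition above about 55%, limit read from the data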
aSyn 5UTR inh: MLPCN primary screen, SNCA 5' untranslated region; alpha-synuclein 5'UTR reporter, inhibitor activity; inhibition, % (tested at 7.5 µM); 300,000 compounds, 0.82% hits; in the data active = inhibition above about 60%; inconclusive = no clear call, values can overlap the other calls;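 also: H4 neuroglioblastoma cells stably carrying SNCA 5'UTR luciferase fusion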
CSC inhib: cancer stem cell viability inhibitors, primary screen, luminescence. cancer stem cell-like cells viability. 300,000 compounds, 1.1% hits. AID 2717, 2010. inhibition, % at 7.5 µM; in the data active = inhibition above about 75%; inconclusive = no clear call, values can overlap the other calls; tested in HMLE shEcad cells
697 NFkB inh: inhibitors of PMA/ionomycin-induced NF-kB reporter, 697 cells, primary screen, B-cell NF-kB inhibitor project, cell-based, luminescence, uHTS. 697 B-cell NF-kB luciferase reporter, 16 h. inhibition, % at 4 µM. 330,000 compounds, 0.33% hits. AID 435022, 2010; in the data active = inhibition above about 35%
Jurkat NFkB inh: inhibitors of induced NF-kB luciferase reporter, primary screen, TCR NF-kB activation inhibitor project, cell-based, luminescence, uHTS; Jurkat, PMA/ionomycin-induced NF-kB luciferase reporter; inhibition, % at 4 µM; 330,000 compounds, 0.53% hits; in the data active = inhibition above about 50%
Mdm2-MdmX conf: Mdm2-MdmX complex disruptors, retested hits, confirmation, luminescence, single concentration; 10,000 compounds, 55% hits; AID 489028, 2010; shares compounds with Mdm2-MdmX inh; Mdm2-MdmX binding, luminescent assay; inhibition, % at 8 µM; in the data active = inhibition above about 40%
FLuc counter: full-length luciferase signal inhibition, confirmation, counter-screen for Mdm2/MdmX interaction inhibitor project, cell-based, single concentration, SaOS-2; shares compounds with Mdm2-MdmX inh; SaOS-2 full-length luciferase counterscreen, luminescence; inhibition, % at 8 µM; 6,200 compounds, 77% hits;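 active = mean inhibition at 8 µM reaching about 37%, which flags the compound as non-specific, limit read from the data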;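 also: p53-null SaOS-2 cells with luciferase driven by a doxycycline-inducible promoter; compound on cells about two nights before reading with doxycycline added after day one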
Numbers stand for hits. Most compounds without a hit are left out; they make up all but 4.5% or so of the library.

What do the screens show for `Cc1cnc(NC(=O)CCCc2nc3ccccc3s2)s1`?
Mdm2-MdmX inh: 89.8; Gli-Sufu antag: inactive; aSyn 5UTR inh: inactive; CSC inhib: inactive; 697 NFkB inh: inactive; Jurkat NFkB inh: inactive; Mdm2-MdmX conf: 59.1; FLuc counter: 54.0

How did O=C(NC(=S)Nc1cccc2cnccc12)c1ccccc1 do in these assays?
Mdm2-MdmX inh: 61; Gli-Sufu antag: inactive; aSyn 5UTR inh: inactive; CSC inhib: inactive; 697 NFkB inh: inactive; Jurkat NFkB inh: inactive; Mdm2-MdmX conf: inactive

Results for CC1CC(N(C(=O)c2ccc(Cl)cc2)c2ccccc2)c2ccccc2N1C(=O)c1ccco1 (centres undefined) ?
Mdm2-MdmX inh: 50; Gli-Sufu antag: inactive; aSyn 5UTR inh: inactive; CSC inhib: inactive; 697 NFkB inh: inactive; Jurkat NFkB inh: inactive; Mdm2-MdmX conf: inactive

What do the screens show for `COC(=O)c1ccc2[nH]c3cccc(/C(=C/c4ccccc4)c4ccccc4)c3c2c1`?
Mdm2-MdmX inh: 65.5; Gli-Sufu antag: inactive; aSyn 5UTR inh: inactive; CSC inhib: 128.8; 697 NFkB inh: inactive; Jurkat NFkB inh: inactive; Mdm2-MdmX conf: inactive

What do the screens show for `CCc1ccc(OCCNC(=O)c2ccccc2SCc2ccccc2)cc1`?
Mdm2-MdmX inh: 80; Gli-Sufu antag: inactive; aSyn 5UTR inh: inactive; CSC inhib: inactive; 697 NFkB inh: inactive; Jurkat NFkB inh: inactive; Mdm2-MdmX conf: 80; FLuc counter: 57

What do the screens show for `CC(=O)Nc1ccc(S(=O)(=O)N2CCN(C(=O)c3ncoc3-c3cccc(F)c3)CC2)cc1`?
Mdm2-MdmX inh: inactive; Gli-Sufu antag: inactive; aSyn 5UTR inh: inactive; CSC inhib: inactive; 697 NFkB inh: inactive; Jurkat NFkB inh: inactive

Results for CC(=O)c1c(C)oc2ccc(N(C(C)=O)S(=O)(=O)c3ccc(Br)cc3)cc12 ?
Mdm2-MdmX inh: inactive; Gli-Sufu antag: inactive; aSyn 5UTR inh: inactive; CSC inhib: inactive; 697 NFkB inh: inactive; Jurkat NFkB inh: inactive

How did c1cn(-c2ncnc3sc4c(c23)CCCC4)cn1 do in these assays?
Mdm2-MdmX inh: inactive; Gli-Sufu antag: inactive; aSyn 5UTR inh: inactive; CSC inhib: inactive; 697 NFkB inh: inactive; Jurkat NFkB inh: inactive

Results for CCCCNc1c(-c2cccc(-c3ccc(OC)cc3)c2)nc2ccc(C)cn12 ?
Mdm2-MdmX inh: 99; Gli-Sufu antag: inactive; aSyn 5UTR inh: inactive; CSC inhib: 114; 697 NFkB inh: inactive; Jurkat NFkB inh: inactive; Mdm2-MdmX conf: 56; FLuc counter: 66

Results for COc1ccc(CCN2C(=O)/C(=C\c3ccco3)SC2=S)cc1OC ?
Mdm2-MdmX inh: 75; Gli-Sufu antag: inactive; aSyn 5UTR inh: inactive; 697 NFkB inh: inactive; Jurkat NFkB inh: inactive; Mdm2-MdmX conf: 47; FLuc counter: 79

How did CCN1C(=O)[C@@H]2Cc3c([nH]c4ccccc34)C(c3cc(OC)c(OC)c(OC)c3)N2C1=S (some centres undefined) do in these assays?
Mdm2-MdmX inh: inactive; Gli-Sufu antag: inactive; aSyn 5UTR inh: inactive; CSC inhib: inactive; 697 NFkB inh: inactive; Jurkat NFkB inh: inactive

Results for Cc1ccc(S(=O)(=O)Nc2cc(S(=O)(=O)N3CCOCC3)ccc2NCC2CCCO2)cc1 (centres undefined) ?
Mdm2-MdmX inh: inactive; Gli-Sufu antag: inactive; 697 NFkB inh: inactive; Jurkat NFkB inh: inactive

What do the screens show for `CC1(C(=O)OCC(=O)NCCNC(=O)COC(=O)C2(C)CC2(Cl)Cl)CC1(Cl)Cl` (centres undefined)?
Mdm2-MdmX inh: inactive; Gli-Sufu antag: inactive; aSyn 5UTR inh: inactive; CSC inhib: inactive; 697 NFkB inh: inactive; Jurkat NFkB inh: inactive

How did COc1ccc(NC(=O)CSc2nc3ccccc3c3nc4ccccc4n23)cc1 do in these assays?
Gli-Sufu antag: inactive; CSC inhib: inactive

Results for CCN(CC)S(=O)(=O)c1ccc(OC)c(NC(=O)c2cc3c(=O)n4ccccc4nc3s2)c1 ?
Mdm2-MdmX inh: 55; Gli-Sufu antag: inactive; aSyn 5UTR inh: inactive; CSC inhib: inactive; 697 NFkB inh: inactive; Jurkat NFkB inh: inactive; Mdm2-MdmX conf: inactive

Results for CCN(c1ccccc1C(=O)O)S(=O)(=O)c1cccc2nsnc12 ?
Mdm2-MdmX inh: inactive; Gli-Sufu antag: inactive; aSyn 5UTR inh: inactive; CSC inhib: inactive; 697 NFkB inh: inactive; Jurkat NFkB inh: inactive

What do the screens show for `FC(F)(F)c1cnc(/C=C/Nc2ccccc2Cl)c(Cl)c1`?
Mdm2-MdmX inh: inactive; Gli-Sufu antag: inactive; aSyn 5UTR inh: inactive; CSC inhib: inactive; 697 NFkB inh: inactive; Jurkat NFkB inh: inactive

How did CC1(C)Cc2c(c(N3CCOCC3)nc3snc(Br)c23)CO1 do in these assays?
Mdm2-MdmX inh: inactive; Gli-Sufu antag: inactive; aSyn 5UTR inh: inactive; CSC inhib: inactive; 697 NFkB inh: inactive; Jurkat NFkB inh: inactive

Results for O=C(Nc1ccc(S(=O)(=O)N2CCCC2)cc1)C1CC(=O)N(CCc2ccc(F)cc2)C1 (centres undefined) ?
Mdm2-MdmX inh: inactive; Gli-Sufu antag: inactive; 697 NFkB inh: inactive; Jurkat NFkB inh: inactive

How did COc1ccc(C(CNC(=O)c2ccc(S(=O)(=O)N3CC(C)CC(C)C3)cc2)N(C)C)cc1 (centres undefined) do in these assays?
Mdm2-MdmX inh: 51; Gli-Sufu antag: inactive; CSC inhib: inactive; 697 NFkB inh: inactive; Jurkat NFkB inh: inactive; Mdm2-MdmX conf: inactive

What do the screens show for `O=C(O)c1ccc(S(=O)(=O)c2ccc3c(c2)C(=O)N(c2ccc(O)cc2)C3=O)cc1`?
Mdm2-MdmX inh: inactive; Gli-Sufu antag: inactive; aSyn 5UTR inh: inactive; CSC inhib: inactive; 697 NFkB inh: inactive; Jurkat NFkB inh: inactive

Results for CNC(=O)N(C1=NCC(C)(C)S1)c1ccc(F)c(Cl)c1 ?
Mdm2-MdmX inh: 55; Gli-Sufu antag: inactive; aSyn 5UTR inh: inactive; CSC inhib: inactive; 697 NFkB inh: inactive; Jurkat NFkB inh: inactive; Mdm2-MdmX conf: inactive; FLuc counter: 82

How did Cc1cc(Nc2ccc(Cl)cc2)nc(NCc2ccccc2)n1 do in these assays?
Mdm2-MdmX inh: 63; Gli-Sufu antag: inactive; aSyn 5UTR inh: inactive; CSC inhib: inactive; 697 NFkB inh: inactive; Jurkat NFkB inh: inactive; Mdm2-MdmX conf: 42; FLuc counter: 75

How did COCc1ccc(-c2c(-c3cccc(OC)c3)sc3ccc(OC)cc23)cc1 do in these assays?
Mdm2-MdmX inh: inactive; Gli-Sufu antag: inactive; CSC inhib: inactive; 697 NFkB inh: inactive; Jurkat NFkB inh: inactive

Bioassay records as filed in PubChem.
